# High-throughput results deposited in PubChem BioAssay by several laboratories.
# Platelet DG rel: inhibitors of platelet dense granule secretion, primary screen, cell-based, MLPCN, human platelets; human platelet-rich plasma, SFLLRN dense granule ATP release, luminescence; inhibition, %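 (compounds screened at 7.5 µM in platelet-rich plasma)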; actives 0.22% (n = 300,000); AID 1663, 2009;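 active means mean replicate score, as percent of positive control, at or above 50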
# TROY signal inh: inhibitors of TROY-driven NF-kB signaling, primary screen, Q293 LMP1-TROYcd cells, NF-kB luciferase, uHTS | Q293 LMP1-TROYcd NF-kB luciferase reporter, 4 h | actives 0.98% (n = 360,000) | AID 1347056, 2019 | inhibition, % at 10 µM;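 active means compounds whose plate-normalised and pattern-corrected inhibition of the luciferase reporter signal at the single screening dose is 50% or more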
# PPC-1+TRAIL kill: compounds killing PPC-1 cancer cells with TRAIL present, primary screen, TRAIL potentiator project, ATPLite luminescence, uHTS; PPC-1 cells + TRAIL, ATPLite viability luminescence; cell killing (% activity), % at 4 µM or 5 µM; actives 0.41% (n = 220,000);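 active means cell killing above 50% in the first pass at 4 µM, then a duplicate retest at 5 µM averaging 50% or more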;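 further: plate controls were cells with TRAIL plus DMSO for no effect and medium-only wells lacking cells for full effect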
# C8 TRAIL sens: viability loss with TRAIL in NB7+C8 cells, primary screen, TRAIL sensitizer project, cell-based, ATPlite luminescence. inhibition (viability loss, TRAIL sensitization), % at 10 µM. actives 1% (n = 360,000);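 active means compounds causing at least 50% loss of cell viability in the single-dose screen, relative to plate controls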
# TWEAK Fn14 block: inhibitors of TWEAK-Fn14 signaling, primary screen, luciferase reporter cells, uHTS; TWEAK-stimulated Fn14 reporter cells, luciferase luminescence, 8 h; inhibition, % at 10 µM; actives 2% (n = 360,000); AID 1159606, 2016; in the data active means inhibition above about 50%
# HSP90 inh: HSP90 inhibitors, primary screen, cell lysate, luminescence; actives 0.91% (n = 290,000); inhibition, % at 5.6 µM; Rabbit reticulocyte lysate, luciferase refolding luminescence, 3 h;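 active means inhibition above the screen-wide mean plus 3 SD, computed separately per campaign, cut at about 16% in these data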;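 further: 0% = DMSO wells and 100% = 60 µM geldanamycin wells; inhibitors lower the luminescence because luciferase stays unfolded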
# The depositor's hits bear a star; / = no result given. Most compounds without a hit are left out; they make up all but 3.5% or so of the library.
SMILES,Platelet DG rel,TROY signal inh,PPC-1+TRAIL kill,C8 TRAIL sens,TWEAK Fn14 block,HSP90 inh
CCN1CCN(CC(=O)Nc2sc3c(c2C#N)CCC(C)C3)CC1 (stereo not given),15.5,/,8.9,-0.4,77.8*,0.5
CCOC(=O)C1CCN(C(=O)/C=C/c2ccccc2OC)CC1,2.9,-9.4,7.7,8.2,59.0*,1.4
O=C(C[C@H]1C[C@H](C(=O)N2CCCCC2)[C@@]2(CCc3ccccc3)c3[nH]c4ccc(Cl)cc4c3CCN2C1=O)NCc1cccc(C(F)(F)F)c1,/,16.1,/,5.8,52.5*,/
CSC(=S)NN=C(C)c1cccc(C)n1,/,16.4,/,15.3,91.0*,/
C=CCn1c(C)cc(C(=O)COC(=O)c2n[nH]c(=O)c3ccccc23)c1C,/,30.2,/,68.7*,38.7,/
COc1cc2sc3ccc(-c4ccc(CN5CCOCC5)cc4)cc3c(=O)c2cc1OC,/,-19.3,/,52.9*,2.0,/
CC(=O)Nc1ccc(N/C=C/C(=O)c2ccc(Cl)cc2)cc1,-4.7,-42.9,/,13.2,-32.2,4.4
CC1=NN(S(=O)(=O)c2ccc(Cl)cc2Cl)C(=O)c2ccccc2O1,18.2,0.5,22.3,-0.9,68.1*,4.0
COc1ccccc1C(=O)NC(=O)COC(=O)c1cnccn1,/,-8.0,/,10.3,-10.6,/
CC1Cc2ccccc2N1CC(=O)Nc1ccc2c(c1)OCCCO2 (stereo not given),/,6.3,/,3.2,-9.3,/
Cc1ccc(C(=O)COC(=O)COc2ccc(C)c(C)c2)cc1,-6.5,-0.7,/,-6.6,1.9,-4.6
Cc1ccc(C(=O)c2ccccc2C(=O)OCC(=O)Nc2ccc(SC(F)F)cc2)cc1,17.3,22.0,33.1,-10.2,53.2*,2.2
CCOc1ccc(NC(=O)Nc2ccc3c(c2)N(C)C(=O)CS3)cc1,-1.5,20.6,6.6,2.6,25.0,1.1
COc1cccc(OC)c1C(=O)Nc1cccc(-c2ccc(N3CCOCC3)nn2)c1,-5.1,-46.0,/,72.8*,-15.0,/
COc1ccc(C(=O)/C=C/c2ccccc2)c(O)c1,1.6,-64.5,23.6,6.9,20.6,5.9
O=C(N/N=C/c1ccccc1O)c1ccc2c(c1)OCO2,1.0,1.4,/,45.0,-11.4,7.6
CSc1ncc(C(=O)Nc2ccc(C(C)=O)cc2)c(C)n1,-0.8,-20.8,/,-9.9,-12.0,5.5
COc1ccc(CN2CCOCC2)cc1OC,-12.1,/,-19.4,1.3,98.5*,-2.8
COc1ccc(Nc2ncnc3c2cnn3Cc2ccccc2)cc1,-1.4,11.9,11.3,-1.2,0.5,-0.2
COCCN1Cc2cccc(C(=O)Nc3ccc4c(c3)OCCO4)c2C1=O,3.8,56.1*,2.4,-5.9,73.7*,7.6
COc1cccc(-c2cc3nc(-c4ccccc4)cc(N4CCN(C(=O)c5ccoc5)CC4)n3n2)c1,/,28.9,/,79.0*,22.3,/
Cn1nc(C(F)(F)F)c2cc(C(=O)Nc3ccc(C(F)(F)F)cc3)sc21,-16.5,51.2*,8.5,6.6,40.6,-1.4
O=C(CSc1ncnc2nc[nH]c12)c1ccc(Cl)cc1,-11.3,15.9,/,74.4*,-2.1,10.5
COC(=O)CS(=O)(=O)c1ccc2c(c1)CC(=O)N2,64.4*,10.5,6.3,14.4,4.2,-0.9
CC(C)CNC(=O)C1(C)CCCN1C(=O)CCc1cccs1 (stereo not given),/,-3.0,/,0.0,-22.7,/
Cc1c(NS(=O)(=O)c2cccc(C(=O)NCc3ccco3)c2)c(=O)n(-c2ccccc2)n1C,/,9.8,/,4.0,15.2,/
NC(Cc1ccc(F)cc1)c1csc(Nc2ccc(C(F)(F)F)cn2)n1 (stereo not given),/,2.7,/,21.9,-8.9,/
Cc1cc(C)nc(Nc2cccc(C(F)(F)F)c2)n1,3.2,-0.7,/,2.9,-5.7,-1.9
